# Source: PubChem BioAssay AID624312 (National Center for Advancing Translational Sciences (NCATS), 2012)
# Results filed as inconclusive are left out. The source made the active and inactive calls. Calls come from the whole dose curve; as a rule, active = well fitted inhibition curve with a large enough effect; inconclusive = small, poorly fitted or top-dose-only effect; inactive = no such curve, though single readings can be large or run the other way.
# Molecular target: Peptidyl-prolyl cis-trans isomerase NIMA-interacting 1 (Homo sapiens) (UniProt Q13526)
# Sequence (Q13526 whole entry, looked up): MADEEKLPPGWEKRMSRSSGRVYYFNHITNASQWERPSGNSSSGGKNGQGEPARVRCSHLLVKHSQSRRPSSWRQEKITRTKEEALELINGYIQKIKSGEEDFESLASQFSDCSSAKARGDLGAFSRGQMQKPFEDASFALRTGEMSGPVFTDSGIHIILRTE
# Assay: qHTS Assay to Find Inhibitors of Pin1: Hit Validation using Tamra Binding
# Conditions: Pin1 Tamra-peptide displacement, fluorescence polarization, 10 min; series mostly up to 57.5 µM
# Source text: The unique chemical properties of Pro allow for the adoption of two completely distinct amide bond conformations (cis and trans). Peptidyl-prolyl cis/trans isomerases (PPIases) are evolutionary conserved enzymes that catalyze cis/trans isomerization of peptidyl-prolyl peptide bonds. Distinct from all other PPIases such as cyclophilins and FK506-binding proteins (FKBPs), Pin1 binds a subset of phos.Ser/Thr-Pro-containing proteins using its protein-targeting WW domain and isomerizes only specific phos.Ser/Thr-Pro bonds, which cannot be effectively catalyzed by other known PPIases. Pin1-catalyzed conformational regulation can control a spectrum of activities of many key regulators in diverse cellular processes such as cell growth, genotoxic and other stress responses, immune response, germ cell development, neuronal differentiation and survival. Pin1 has emerged as a novel molecular timer that modulates its multiple targets at various steps of a given cellular process to synergistically control the amplitude and duration of a cellular response or process. Importantly, Pin1 is tightly regulated by multiple levels and its deregulation has an important role in a growing number of pathological conditions, including cancer, Alzheimer's disease, aging, asthma and microbial infection, providing a potentially new therapeutic option. The goal of this screen is to find small-molecule inhibitors of Pin1 using a fluorescence polarization competition assay.In the primary screen, a HiFluor-488-labeled peptide binds to the active site of Pin1 and can be displaced by compounds. Compounds were screened as a concentration-titration series that ranged from 57 uM to 0.7 nM. To validate the hits using a different read-out, this Tamra binding assays was used against all the hits identified from the primary screen. NIH Molecular Libraries Probe Production Network [MLPCN] NIH Chemical Genomics Center [NCGC] MLPCN Grant: R03 DA031663 PI Name: Dr. Kun Ping Lu, Beth Israel Deaconess Medical Center
# Briefly, 2 uL of Pin1 (all columns but column 3, which just receives buffer and serves as negative control) are dispensed into Greiner black solid bottom 1536-well assay plates. Compounds are then transferred via Kalypsys pin tool equipped with 1536-pin array (10 nl slotted pins, V&P Scientific, San Diego, CA). Following addition of compound, 2 uL of Tamra-probe in buffer (all columns) is added to initiate the binding reaction. The plates are then incubated at room temperature for 10 minutes. Finally, plates are transferred to a ViewLux high-throughput CCD imager (PerkinElmer), wherein end-point measurements of fluorescence polarization are acquired. All reagents are diluted in an assay buffer consisting of 10 mM Hepes, 10 mM NaCl, 1 mM DTT, 1% glycerol and 0.01% Tween-20.
row,SMILES,Potency
1,Nc1ccc2cccc(O)c2c1,26.9 µM (active)
2,COc1ccccc1Nc1ccc2c(O)cc(S(=O)(=O)O)cc2c1,7.57 µM (active)
3,CC(=O)Nc1ccc(Nc2c3c4c(cccc4n(C)c2=O)C(=O)c2ccccc2-3)cc1,inactive
4,COc1ccc(S(=O)(=O)Nc2cc(Sc3ncn[nH]3)c(O)c3ccccc23)cc1,inactive
5,O=S(=O)(Nc1cc(Sc2ncn[nH]2)c(O)c2ccccc12)c1ccccc1,inactive
6,Cc1ccc2nc(-c3ccc(N=Nc4cc(S(=O)(=O)O)c5ccccc5c4O)cc3)sc2c1S(=O)(=O)O,inactive
7,O=S(=O)(O)c1cc(O)c2cc(Nc3ccccc3)ccc2c1,12 µM (active)
8,CCCCCC(=O)Nc1cc(S(=O)(=O)O)cc2cc(S(=O)(=O)O)cc(O)c12,2.39 µM (active)
9,O=S(=O)(O)c1ccc(O)c2cc(Nc3ccccc3)ccc12,3.01 µM (active)
